Tests used:
Conditions in all cases: concentration: 1 μM, replicates: in singlicate; n = 1
BTK = tested on: BTK
BUB1 = tested on: BUB1
CAMK1B = tested on: CAMK1B
CAMK1D = tested on: CAMK1D
CAMK1G = tested on: CAMK1G
CAMK1 = tested on: CAMK1
CAMK2A = tested on: CAMK2A
CAMK2B = tested on: CAMK2B
CAMK2D = tested on: CAMK2D
CAMK2G = tested on: CAMK2G
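Note: KINOMEscan kinase panel screen.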

| SMILES | %Inh (BTK) | %Inh (BUB1) | %Inh (CAMK1B) | %Inh (CAMK1D) | %Inh (CAMK1G) | %Inh (CAMK1) | %Inh (CAMK2A) | %Inh (CAMK2B) | %Inh (CAMK2D) | %Inh (CAMK2G) |
| --- | --- | --- | --- | --- | --- | --- | --- | --- | --- | --- |
| Cn1cncc1-c1cc2c(Nc3ccc(OCc4ccccc4)cc3)ncnc2cn1 [GW281179] | 0% | 34% | 25% | 14% | 0% | 20% | 0% | 0% | 12% | 36% |
| COc1ccc(CSc2nnc(-c3ccc4c(c3)CCO4)o2)cc1 | 0% | 0% | 0% | 0% | 9% | 0% | 0% | 0% | 0% | 0% |
| FC(F)(F)c1ccccc1-c1cc(-c2c[nH]nc2-c2ccccn2)ccn1 [GW679396] | 0% | 0% | 29% | 12% | 8% | 21% | 0% | 0% | 9% | 29% |
| CN1c2ccc(-c3ccc(C(N)=O)cc3)cc2-c2[nH]ncc2S1(=O)=O | 0% | 0% | 32% | 10% | 0% | 27% | 11% | 7% | 18% | 2% |
| Cc1ccccc1Cn1ccn2c(=O)cc(N3CCOCC3)nc12 [GSK2269905] | 0% | 0% | 0% | 0% | 3% | 2% | 0% | 0% | 20% | 47% |

Reference: article PMC5540273 (PLoS ONE, 2017)
